# This is one part of a sample in which hits are shown more often than they occur.
# USP2a inh: USP2a (human) protease inhibition; USP2a enzymatic assay, qHTS inhibition; Potency, µM (highest dose often 38.3 µM), for inactives: at the highest dose activity change, negative = inhibition, usual class: inhibitors; hit rate 0.1% among 60,000; AID 927; further: nearly all actives have a fitted effect of over 60% in size
#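 Inhibition is measured in a cell-free coupled assay with 20 nM USP2 core, 20 nM Ub-PLA2 and 20 uM NBD C6-HPC, 2.5 h incubation. Activity normalized to NEM control.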
# 15-hLO inh: 15-hLO (ALOX15) enzyme inhibition; P16050; purified 15hLO-1, xylenol orange hydroperoxide absorbance; Potency, µM (top dose mostly 57.1 µM), without a hit: top-dose activity change, negative = inhibition, usual class: inhibitors; hit rate 1.4% among 74,000; further: on the % scale 0 is the no-effect control and ±100 the full control effect; nearly all actives have a fitted effect of over 55% in size
#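 Purified human 15hLO-1 (40 nM final) in 25 mM Hepes pH 7.5, 0.01% Triton X-100 was preincubated with compound 15 min at room temperature, then reacted 6 min with 50 uM arachidonic acid; hydroperoxide detected by Fe-XO, 573/405 nm absorbance ratio.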
# 15-hLO-2 inh: blocks human 15-lipoxygenase 2 activity | purified 15hLO-2, xylenol orange hydroperoxide absorbance | AID 881 | O15296 | Potency, µM (highest dose often 57.1 µM), without a hit: at the highest dose activity change, negative = inhibition, hits mostly inhibitors | hit rate 0.56% among 110,000; further: on the % scale 0 is the no-effect control and ±100 the full control effect; nearly all actives have a fitted effect of over 60% in size
#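 Purified human 15hLO-2 (50 nM final) preincubated with compounds 15 min at room temperature in 25 mM Hepes pH 7.5, 0.01% Triton X-100, then 45 uM arachidonic acid added for 90 min; hydroperoxide detected via ferrous/xylenol orange, 573/405 nm absorbance ratio.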
# Casp7 inh: caspase-7 (human) inhibition, allosteric or competitive | P55210 | AID 889 | Potency, µM (series often up to 57.5 µM), without a hit: at the highest dose activity change, negative = inhibition, most hits filed as inhibitors | recombinant caspase-7, Ac-DEVD-AFC fluorescence rate | hit rate 0.02% among 75,000; active means well fitted inhibition curve with a large enough effect in the main read-out, with a control signal flat, not every such curve was filed as active; inconclusive means small, poorly fitted or top-dose-only effect, or a change in a side signal; further: % of control where 0% means no effect
# Target sequence (P55210 24-198 limits assumed): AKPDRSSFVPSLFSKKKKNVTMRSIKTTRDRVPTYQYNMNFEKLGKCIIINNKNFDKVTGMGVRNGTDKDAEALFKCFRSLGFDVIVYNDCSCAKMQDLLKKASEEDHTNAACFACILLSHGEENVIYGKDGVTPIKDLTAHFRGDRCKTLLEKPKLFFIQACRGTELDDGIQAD
# Target sequence (P55210 207-303 limits assumed): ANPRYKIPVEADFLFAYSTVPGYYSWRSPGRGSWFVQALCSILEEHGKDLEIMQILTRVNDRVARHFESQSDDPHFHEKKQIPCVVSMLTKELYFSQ
# Ub-GFP proteasome: ubiquitin-GFP accumulation via proteasome inhibition | Ubiquitin-GFP reporter cells, proteasome inhibition, GFP fluorescence; response scale: untreated = 0%, 10 µM MG-132 = 100% | 67,000 tested, under 10 active | Potency, µM (highest dose often 45.9 µM), inactives show at the top dose activation (GFP accumulation), usual class: activators | AID 526; active means well fitted activation curve with a large enough effect, not every such curve was filed as active; inconclusive means small, poorly fitted or top-dose-only effect, or another doubt; inactive means no such curve, though single readings can be large or run the other way
#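 U2OS cells stably expressing ubiquitin(G76V)-GFP, seeded overnight in 0.5% FBS medium, were exposed to compounds (qHTS, 46 uM to 2.9 nM) for 4 hr at 37 °C. GFP-positive cells were counted by laser cytometry (488 ex/515 em), normalized between basal and 10 uM MG-132.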
# Caspase-1 inhib: blocks human caspase-1 allosterically or competitively. P29466. Caspase-1 enzyme, Ac-WEHD-AFC fluorogenic rate. Potency, µM (top dose mostly 57.5 µM), for inactives: top-dose activity change, negative = inhibition, most hits filed as inhibitors. hit rate 0.03% among 75,000;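 further: plate controls were vehicle for no effect and no substrate for full effect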
# Target sequence (P29466 120-297 limits assumed): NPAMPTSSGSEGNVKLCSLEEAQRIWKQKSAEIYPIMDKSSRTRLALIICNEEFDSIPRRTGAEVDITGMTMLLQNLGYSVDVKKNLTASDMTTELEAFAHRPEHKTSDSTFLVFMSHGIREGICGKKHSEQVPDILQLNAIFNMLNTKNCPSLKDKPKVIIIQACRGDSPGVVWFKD
# Target sequence (P29466 317-404 limits assumed): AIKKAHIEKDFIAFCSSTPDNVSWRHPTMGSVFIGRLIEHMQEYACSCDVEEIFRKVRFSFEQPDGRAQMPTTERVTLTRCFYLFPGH
# Numbers without * were called inactive; ? = inconclusive; nt = no result given; ! = not active in a repeat; [ ] = remark or other dose. Unless noted, the call rests on the fitted dose curve; in most records, active means well fitted curve in the direction sought with a large enough effect; inconclusive means small, poorly fitted or top-dose-only effect, or another doubt; inactive means no such curve, though single readings can be large; an effect the other way counts as inactive or inconclusive. Potency means the concentration at half of the fitted maximal effect.
SMILES,USP2a inh,15-hLO inh,15-hLO-2 inh,Casp7 inh,Ub-GFP proteasome,Caspase-1 inhib
COc1ccc(C(=O)N2CCC[C@@]3(CCN(c4cccc(-c5ccccc5)c4)C3)C2)cc1,103%,25µM*,?,-3%,-7%,0%
CSc1nnc2n(-c3ccccc3)c(=O)c3c4c(sc3n12)CCC4,7%,2.5µM*,4%,-1%,2%,1%
Fc1ccc(-c2nnc3ccc(N4CCc5ccccc5C4)nn23)cc1,nt,25µM*,-16%,-12%,0%,-3%
CC1CCC(C(C)C)C2=C1C(C#N)(C#N)C(C#N)(C#N)C(c1ccccc1)N2 (configuration not stated),nt,nt,10µM*,nt,nt,nt
Cn1c(CNc2nc3ccccc3n2C)nc2ccccc21,-13%,15%,24%,0%,-6%,0%
CN(C)c1ccc(C(=C2C=CC(=[N+](C)C)C=C2)c2ccccc2)cc1,nt,32µM*!,5µM*,-2%[11.5 µM],4%[9.17 µM],0%[11.5 µM]
COc1cc(/C=C(\C#N)C(=O)c2ccc(O)c(O)c2)cc(I)c1O,-26%,1µM*,-22%,1%,2%,-1%
Cc1ccc(-c2cc(C(=O)NCCCn3ccnc3)c3cc(Br)ccc3n2)o1,50%,?,28%,?,-2%,nt
CN1CCN(C(=O)CSc2nc(-c3cccs3)cc(-c3cccs3)c2C#N)CC1,26%,16µM*,21%,-9%,-3%,-7%
CNC(=O)[C@H](C)/C=C(\c1cccnc1)C(NC(=O)OCc1ccccc1)c1ccc(C(=O)OC)cc1 (some centres not stated),nt,5%,19%,-3%,nt,1%
CCOC(=O)N1CCC(NC(=O)c2cccc3c2C(=O)N(c2ccc(OC)cc2)C3)CC1,nt,?,-12%,-22%,9%,0%
CO[Si](CCCNCCC[Si](OC)(OC)OC)(OC)OC,nt,-2%,-6%,0%,nt,-1%
COc1ccc([N+](=O)[O-])cc1N,nt,1%,-2%,0%,nt,-2%
CCCCC/C=C\C/C=C\CCCCCCCC(=O)O,nt,0.16µM*,7%,-10%,nt,-8%
C=CC(=O)OCC(CO)(COC(=O)C=C)COC(=O)C=C,nt,-10%,-11%,-1%,nt,-5%
CC(=O)C1=C(C)NC(SCC(=O)c2ccc(Cl)cc2Cl)=C(C#N)C1c1ccco1 (configuration not stated),21%,13µM*,-27%,?,-8%,nt
Nc1nc(-c2ccco2)c(-c2ccco2)s1,16%,20µM*,-22%,?,1%,?
Cc1ccc(-n2nc3c([n+]2[O-])CCc2c-3no[n+]2[O-])cc1,2µM*,6%,4%,0%,0%,0%
CC(=O)C1=C(C)NC(SCC(=O)c2ccccc2)=C(C#N)C1c1ccco1 (configuration not stated),nt,?,-22%,?,0%,nt
O=S(=O)(Nc1ccc2c(c1)OCO2)c1ccc(Br)s1,24%,25µM*,-16%,2%,5%,1%
COc1ccc(OC)c(NC(=O)NC2(C(F)(F)F)Oc3ccccc3O2)c1,2%,-14%,10µM*,1%,0%,0%
Cc1ccccc1/C=C\C1=NCCN1,-9%,-10%,-7%,2%,-2%,4%
Cc1ccc(C2C(C#N)=C(N)SC(N)=C2C#N)o1,16%,6.3µM*,?,-18%,9%,-16%
CCOC(=O)C1OC1c1ccccc1 (configuration not stated),nt,-4%,-7%,1%,nt,-2%
CCCCC#Cc1nc(N)c2ncn([C@@H]3O[C@@H](C(=O)NCC)[C@H](O)[C@@H]3O)c2n1,11%,-4%,13%,0%,-3%,3%
SMILES,USP2a inh,15-hLO inh,15-hLO-2 inh,Casp7 inh,Ub-GFP proteasome,Caspase-1 inhib
Cc1cc(C(=O)Nc2ccccc2C(F)(F)F)no1,6%,5%,-3%,0%,5%,0%
COc1ccc(O[C@H]2C=C[C@@H](c3ccccc3)O[C@H]2COC(=O)CC/C(C)=N\O[C@@H](C)c2cn([C@H](CO)Cc3ccccc3)nn2)cc1,nt,1%[11.4 µM],nt,1%[11.5 µM],nt,-1%[11.5 µM]
Cc1ccc(C(=O)NC(=S)Nc2ccccc2C(F)(F)F)cc1C,nt,nt,25µM*,nt,nt,nt
O=C(O)c1ccccc1C(=O)Nc1cc2c(cc1Br)-c1ccccc1C2=O,nt,6%[11.4 µM],-7%[11.4 µM],-4%[11.5 µM],-3%[9.17 µM],1%[11.5 µM]
CC(=O)Nc1nc2n(n1)C(c1ccccc1)C=C(c1ccccc1)N2 (configuration not stated),44%,20µM*,-12%,?,0%,nt
Cc1ccc(N=Cc2sc(O)c3ccccc23)c(C)c1,nt,nt,-9%[11.4 µM],nt,nt,nt
N#CC1=C(N)SC(N)=C(C#N)C1c1ccc(C(F)(F)F)cc1,4%,?,13µM*,-5%,7%,-14%
Cc1cc(NC(=O)CCCC(=O)N(CC(=O)NC2CCCCC2)c2ccccc2)no1,23%,25µM*,6%,-12%,-3%,-14%
Cc1ccc(/C=N/c2sc3c(c2C#N)CCCCC3)o1,14%,25µM*,-30%,-10%,-3%,?
COc1ccc(NC2CS(=O)(=O)CC2NCc2ccco2)cc1 (configuration not stated),32%,16µM*,-1%,-12%,-2%,1%
CCOC(=O)C1CCN(c2c(NCc3ccc(C(=O)O)cc3)c(=O)c2=O)CC1,nt,7%,nt,0%,-3%,1%
COc1cc(/C=N/NC(=O)c2cc(-c3ccccc3)n[nH]2)cc(OC)c1OC,nt,-7%,nt,-1%,nt,-1%
CN(C)CCCn1cc(C2=C(c3c[nH]c4ccccc34)C(=O)NC2=O)c2ccccc21,nt,-7%[25.6 µM],10%,-2%,-9%,-4%
O=C1CC(N2CCOCC2)C(=O)N1c1cccc(Cl)c1 (configuration not stated),-2%,1%,-14%,0%,?,0%
COc1cccc(-c2nccc(NCc3ccccc3)n2)c1,-2%,13µM*,-1%,-4%,2%,-5%
O=c1c(-c2ccccc2)nc2cnc(N3CCNCC3)nc2n1-c1ccccc1,55%,0.32µM*,32%,?,2%,nt
COc1cc(C(=O)O[C@@H]2CC(C)=CC[C@@]3(C)CC[C@](O)(C(C)C)[C@H]23)ccc1O,nt,nt,nt,nt,0%,nt
O=C(O)C1CC(=O)N(CCC23CC4CC(CC(C4)C2)C3)C(=Nc2ccccc2)S1 (configuration not stated),nt,-27%,nt,?,nt,-14%

# High-throughput results deposited in PubChem by National Center for Advancing Translational Sciences (NCATS).
